{"source": "the supplement of paper PMC10477191", "note": "± gives the standard deviation of the averaged measurements.", "data": [{"system": "Drosophila virilis antennal basiconic sensillum AB10", "assay": "odor-evoked OSN spike response (post minus pre-stimulus); higher = stronger neuronal excitation", "settings": "odor dilution: 10^-4", "protocol": "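Single sensillum recordings from antennal basiconic sensilla of D. virilis. A 500 ms pulse of odorant (10^-4 in mineral oil or DMSO) was delivered; the response is the change in spike frequency between the 1 s pre- and post-stimulus windows (spikes/s).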", "units": {"odor-evoked OSN spike response": "spikes/s"}, "values": [{"smiles": "CC(=O)OC/C=C(\\C)CCC=C(C)C", "note": "[geranyl acetate]", "odor-evoked OSN spike response": "134 ± 24"}, {"smiles": "CC(=O)C(C)O", "note": "(stereo not drawn) [acetoin]", "odor-evoked OSN spike response": "143 ± 43"}, {"smiles": "CCOC(=O)CC(C)O", "note": "(stereo not drawn) [Ethyl-3-hydroxybutyrate]", "odor-evoked OSN spike response": "99.4 ± 35"}]}]}
